ASM inhibitor: blocks human secretory acid sphingomyelinase; Potency, µM (top dose mostly 57.5 µM), for the others: top-dose activity change, negative = inhibition, hits mostly inhibitors; 0.006% of 340,000 active; AID 504937; placental ASM, HMU-PC fluorogenic substrate, 60 min; further: potency means the concentration at half of the fitted maximal effect
Target sequence (P17405 47-631 limits assumed): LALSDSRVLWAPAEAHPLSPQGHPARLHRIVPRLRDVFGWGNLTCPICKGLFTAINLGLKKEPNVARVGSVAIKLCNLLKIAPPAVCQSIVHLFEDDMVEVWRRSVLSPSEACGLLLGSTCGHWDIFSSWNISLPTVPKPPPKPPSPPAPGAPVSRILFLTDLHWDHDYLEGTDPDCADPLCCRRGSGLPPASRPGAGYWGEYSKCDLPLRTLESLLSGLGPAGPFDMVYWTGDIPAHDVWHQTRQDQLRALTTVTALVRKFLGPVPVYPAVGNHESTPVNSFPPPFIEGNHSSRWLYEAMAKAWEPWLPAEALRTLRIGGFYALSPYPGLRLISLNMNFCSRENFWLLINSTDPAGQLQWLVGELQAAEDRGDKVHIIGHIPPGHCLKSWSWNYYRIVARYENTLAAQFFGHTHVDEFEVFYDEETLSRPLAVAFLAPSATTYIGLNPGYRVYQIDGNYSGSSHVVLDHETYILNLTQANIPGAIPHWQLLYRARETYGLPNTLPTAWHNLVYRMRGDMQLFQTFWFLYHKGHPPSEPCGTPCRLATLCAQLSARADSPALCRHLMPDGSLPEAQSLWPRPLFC
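Fluorogenic HMU-PC substrate (9 uM final) is turned over by placental ASM in 60 min at 37 C after a 10 min compound preincubation. Reaction ended by alkaline stop (pH 10), with fluorescence read at 386/447 nm.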
TGFb inhibitor: blocks TGF-b signaling; AID 588855; Potency, µM (series often up to 46.1 µM), for the others: top-dose activity, negative = inhibition, actives largely listed as inhibitors; HepG2 CAGA-GFP TGF-b/SMAD3 reporter, GFP fluorescence, 18 h; TGF-beta stimulated, 500 pg/mL final; 1.2% of 410,000 active; further: potency means the concentration at half of the fitted maximal effect; on the % scale 0 is the no-effect control and ±100 the full control effect; nearly all actives have a fitted effect of over 65% in size
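HEPG2 CAGA-GFP reporter cells (1000/well, DMEM with 1% FBS) received compounds, then recombinant TGF-beta at 500 pg/mL final for 18 hours at 37 degrees C. Per-cell GFP summed per well was normalised to unstimulated and stimulated DMSO controls before curve fitting.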
IL-1B inflam inh: blocks inflammasome-driven IL-1 beta release. THP-1 LPS/ATP IL-1B secretion, AlphaLISA, 16 h; active compounds read low. activity change, % at 57.5 µM. 4.7% of 360,000 active; in the data active means activity change below about -50%; inconclusive means mostly about -30% to -49%; further: on the % scale 0 is the no-effect control and ±100 the full control effect
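Secreted IL-1B measured by AlphaLISA bead assay after 16 h compound exposure of THP-1 cells; compounds (final up to 57.5 uM) added 1 h before LPS (250 ng/mL) and ATP (1.25 mM) stimulation; lower signal means less secretion.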
DT40 TDP1 CPT: DT40-hTDP1 cell growth loss with CPT | chicken DT40 Tdp1-/-;hTDP1 cells + 20 nM CPT, ATP luminescence, 48 h | 12% of 420,000 active | Potency, µM (doses to about 46.2 µM), inactives show top-dose activity change, negative = growth inhibition, usual class: inhibitors | AID 686979; further: potency means the concentration at half of the fitted maximal effect; on the % scale 0 is the no-effect control and ±100 the full control effect; nearly all actives have a fitted effect of over 55% in size
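Chicken DT40 Tdp1-/- cells complemented with human TDP1, 400 cells/well, exposed to compounds plus 20 nM camptothecin for at least 48 h at 37 C; viability read as ATP content by CellTiter-Glo luminescence.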
HepG2 viability: HepG2 cytotoxicity, counter-screen for TGF-b inhibitors; HepG2 CAGA-GFP viability, ATP luminescence, 18 h; Potency, µM (top dose mostly 46.1 µM), for inactives: top-dose activity change, negative = cytotoxicity, usual class: cytotoxic; 0.76% of 410,000 active; further: potency means the concentration at half of the fitted maximal effect
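CellTiter-Glo luminescence gave cytotoxicity after 18 hours at 37 degrees C. The cells were HepG2 CAGA-GFP in 1% FBS DMEM, stimulated with 500 pg/mL TGF-beta after compound addition. %Activity was normalised to no-cell wells (complete cell-killing) and DMSO (no toxicity), and curves were fitted and classified.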
DT40 TDP1 no CPT: qHTS for Inhibitors of human tyrosyl-DNA phosphodiesterase 1 (TDP1): qHTS in cells in absence of CPT. DT40 Tdp1-/- hTDP1 cells, no CPT, ATP luminescence, 48 h. Potency, µM (titrated, usually from 46.2 µM), inactives show at the top dose activity change, negative = growth inhibition, hits mostly inhibitors. 15% of 420,000 active. AID 686978, 2013; further: potency means the concentration at half of the fitted maximal effect; on the % scale 0 is the no-effect control and ±100 the full control effect; nearly all actives have a fitted effect of over 55% in size
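DT40 Tdp1-/-;hTDP1 cells, no CPT (DMSO vehicle only), 400 cells/well; compounds pin-transferred; ≥48 hr, 37 °C; CellTiter-Glo 30 min RT dark, luminescence read.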
Starred values were filed as active, the others as inactive. The list is not random: actives were taken first. Their share in the collection is about 19%. Unless noted, the call rests on the fitted dose curve; in most records, active means well fitted curve in the direction sought with a large enough effect; inconclusive means small, poorly fitted or top-dose-only effect, or another doubt; inactive means no such curve, though single readings can be large; an effect the other way counts as inactive or inconclusive.

How did CCOC(=O)C1CCN(C(=O)CCNS(=O)(=O)c2cc(Br)cnc2N)CC1 do in these assays?
ASM inhibitor: 1.4%; TGFb inhibitor: 2.0%; IL-1B inflam inh: 23.1; DT40 TDP1 CPT: -8.6%; HepG2 viability: 15.4%; DT40 TDP1 no CPT: 1.6%

What do the screens show for `Cc1occc1C(=O)N/N=C/C1=C(N2CCOCC2)C(=C\c2ccc(Cl)cc2)/CC1`?
ASM inhibitor: 4.2%; TGFb inhibitor: 15.9%; IL-1B inflam inh: 2.7; DT40 TDP1 CPT: inconclusive; HepG2 viability: -3.7%; DT40 TDP1 no CPT: 0.92µM*

Results for COc1cccc(N2CCN(C(=O)c3cccc(NC(=O)c4nsc5ccccc45)c3)CC2)c1 ?
TGFb inhibitor: -4.6%; DT40 TDP1 CPT: inconclusive; HepG2 viability: -42.3%; DT40 TDP1 no CPT: 20.6µM*

Results for CCOc1ccc(S(=O)(=O)N2CCCC(C(=O)NCc3cccnc3)C2)cc1C (stereo not given) ?
ASM inhibitor: -3.1%; TGFb inhibitor: -22.3%; IL-1B inflam inh: 14.6; DT40 TDP1 CPT: inconclusive; HepG2 viability: -7.9%; DT40 TDP1 no CPT: 25.9µM*

How did CCCCC(=O)NC(c1ccc(Cl)cc1Cl)c1ccc2cccnc2c1O (stereo not given) do in these assays?
ASM inhibitor: -0.2%; TGFb inhibitor: inconclusive; IL-1B inflam inh: 179.2; DT40 TDP1 CPT: 6.51µM*; HepG2 viability: -60.4%; DT40 TDP1 no CPT: 2.91µM*

How did CC(Sc1nc2cc([N+](=O)[O-])ccc2n1-c1ccc(F)cc1)C(=O)NCc1ccc2c(c1)OCO2 (stereo not given) do in these assays?
ASM inhibitor: -6.0%; TGFb inhibitor: 1.7%; IL-1B inflam inh: -29.7; DT40 TDP1 CPT: 16.4µM*; HepG2 viability: 0.8%; DT40 TDP1 no CPT: 14.6µM*

How did CN(Cc1ccccc1)c1ccc(C=O)cc1 do in these assays?
TGFb inhibitor: -14.7%; DT40 TDP1 CPT: inconclusive; HepG2 viability: -1.0%; DT40 TDP1 no CPT: inconclusive

What do the screens show for `Cc1cc(C)cc(NS(=O)(=O)c2ccc3[nH]cc(C(=O)N(C)Cc4ccccc4)c(=O)c3c2)c1`?
TGFb inhibitor: inconclusive; DT40 TDP1 CPT: 0.2%; HepG2 viability: -7.6%; DT40 TDP1 no CPT: inconclusive

How did COc1cccc(NC(=O)CSc2nc(=O)[nH]c3c2CCCC3)c1 do in these assays?
TGFb inhibitor: -5.5%; DT40 TDP1 CPT: inconclusive; HepG2 viability: -20.0%; DT40 TDP1 no CPT: inconclusive

How did Cc1ccsc1C(=O)OCc1nnc(-c2ccccc2)o1 do in these assays?
ASM inhibitor: -0.1%; TGFb inhibitor: -2.9%; IL-1B inflam inh: 6.3; DT40 TDP1 CPT: 1.2%; HepG2 viability: -63.8%; DT40 TDP1 no CPT: -8.3%

Results for COc1ccccc1N1CCN(C(=O)Cn2cnc3sc(C)c(S(=O)(=O)N4CCC(C)CC4)c3c2=O)CC1 ?
TGFb inhibitor: -0.1%; DT40 TDP1 CPT: inconclusive; HepG2 viability: -1.3%; DT40 TDP1 no CPT: inconclusive

What do the screens show for `CCc1ccc(C(=O)NCc2ccc(Cl)cc2Cl)cc1`?
ASM inhibitor: -1.3%; TGFb inhibitor: -8.7%; IL-1B inflam inh: -52.5*; DT40 TDP1 CPT: 1.6%; HepG2 viability: -24.6%; DT40 TDP1 no CPT: -5.0%

What do the screens show for `CC(C(=O)Nc1ccc(F)cc1Cl)N(C)CCOc1ccccc1` (stereo not given)?
ASM inhibitor: -3.0%; TGFb inhibitor: 22.1%; IL-1B inflam inh: inconclusive; DT40 TDP1 CPT: -5.3%; HepG2 viability: -0.4%; DT40 TDP1 no CPT: -21.7%

Results for CCCCN(C=O)c1c(CC)nc2c(OCC(=O)c3ccc(F)cc3)cccn12 ?
TGFb inhibitor: -2.0%; IL-1B inflam inh: 0.1; DT40 TDP1 CPT: inconclusive; HepG2 viability: -7.3%; DT40 TDP1 no CPT: inconclusive

Screening results as filed in PubChem BioAssay.
